# Measured values: paper PMC5700166
# Legend:
# Assay in all cases: protein-binding microarray (PBM); PBM: ~300 nM protein, 6 mM HEPES pH 7.8, 80 mM KCl, 0.5 mM EDTA, 0.5 mM EGTA, 6% glycerol, 35 ng/ul poly-dIdC, 1% milk, 1 h, room temperature; Ap Aiptasia and Nv Nematostella (sea anemones) / Co Capsaspora / Aq Amphimedon (sponge) / Dm Drosophila / Hu human; RHD is the Rel homology domain; high values mean tight binding
# Conditions in all cases: dsDNA, one strand shown
# GST-Ap-NF-kB RHD = target: T1, GST-Ap-NF-kB RHD (Exaiptasia pallida (Aiptasia), UniProt A0A913YAJ5 2-422)
# T1 sequence: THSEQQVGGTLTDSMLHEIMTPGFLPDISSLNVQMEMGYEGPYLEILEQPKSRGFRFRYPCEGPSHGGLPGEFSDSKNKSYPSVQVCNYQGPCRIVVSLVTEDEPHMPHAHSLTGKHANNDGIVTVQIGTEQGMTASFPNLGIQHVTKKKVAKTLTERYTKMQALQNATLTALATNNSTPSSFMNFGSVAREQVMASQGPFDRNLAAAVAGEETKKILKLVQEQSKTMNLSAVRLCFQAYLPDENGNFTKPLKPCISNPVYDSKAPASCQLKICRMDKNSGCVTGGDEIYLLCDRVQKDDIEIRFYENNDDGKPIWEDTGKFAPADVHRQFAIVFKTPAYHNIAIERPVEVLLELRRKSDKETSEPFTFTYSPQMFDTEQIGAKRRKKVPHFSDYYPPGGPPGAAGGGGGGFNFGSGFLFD
# [1] = target: T2, GST-Nv-NF-kB (Cys allele) (Nematostella vectensis, UniProt E5G601 2-411)
# T2 sequence: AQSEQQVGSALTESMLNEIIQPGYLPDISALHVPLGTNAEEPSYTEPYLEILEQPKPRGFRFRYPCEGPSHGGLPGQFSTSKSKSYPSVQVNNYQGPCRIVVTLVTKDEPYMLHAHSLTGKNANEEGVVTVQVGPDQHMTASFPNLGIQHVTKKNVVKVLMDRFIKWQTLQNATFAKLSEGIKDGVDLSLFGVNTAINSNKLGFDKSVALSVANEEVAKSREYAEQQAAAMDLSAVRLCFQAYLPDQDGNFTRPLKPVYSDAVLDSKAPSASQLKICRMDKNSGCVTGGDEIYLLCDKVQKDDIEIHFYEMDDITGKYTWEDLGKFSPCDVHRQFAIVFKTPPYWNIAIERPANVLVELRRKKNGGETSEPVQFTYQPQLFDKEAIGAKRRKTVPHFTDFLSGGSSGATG
# GST-Co-NF-kB = target: T3, GST-Co-NF-kB (Capsaspora owczarzaki, UniProt F1ARL5 200-546)
# T3 sequence: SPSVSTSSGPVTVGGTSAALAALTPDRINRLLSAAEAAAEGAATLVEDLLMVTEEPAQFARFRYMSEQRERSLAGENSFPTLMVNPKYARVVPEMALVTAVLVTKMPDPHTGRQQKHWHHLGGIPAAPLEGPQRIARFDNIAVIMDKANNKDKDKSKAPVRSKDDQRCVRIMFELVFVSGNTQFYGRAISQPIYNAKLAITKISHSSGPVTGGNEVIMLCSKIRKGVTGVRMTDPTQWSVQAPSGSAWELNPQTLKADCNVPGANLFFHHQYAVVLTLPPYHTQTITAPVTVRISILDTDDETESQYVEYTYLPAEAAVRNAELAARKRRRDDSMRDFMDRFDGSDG
# GST-Dm-Relish = target: T4, GST-Dm-Relish (Drosophila melanogaster, UniProt Q94527 99-473)
# T4 sequence: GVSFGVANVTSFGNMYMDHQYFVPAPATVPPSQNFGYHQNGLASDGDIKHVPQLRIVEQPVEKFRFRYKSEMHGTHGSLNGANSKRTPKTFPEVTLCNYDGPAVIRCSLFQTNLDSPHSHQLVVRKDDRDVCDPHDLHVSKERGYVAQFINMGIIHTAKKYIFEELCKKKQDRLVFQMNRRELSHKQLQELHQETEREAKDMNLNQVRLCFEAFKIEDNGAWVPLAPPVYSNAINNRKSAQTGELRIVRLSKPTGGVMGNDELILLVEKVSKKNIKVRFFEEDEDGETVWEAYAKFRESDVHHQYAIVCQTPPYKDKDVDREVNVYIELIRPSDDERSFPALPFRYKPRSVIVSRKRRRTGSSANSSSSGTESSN
# GST-Aq-NF-kB = target: T5, GST-Aq-NF-kB (Amphimedon queenslandica, UniProt A9Y5G7 2-389)
# T5 sequence: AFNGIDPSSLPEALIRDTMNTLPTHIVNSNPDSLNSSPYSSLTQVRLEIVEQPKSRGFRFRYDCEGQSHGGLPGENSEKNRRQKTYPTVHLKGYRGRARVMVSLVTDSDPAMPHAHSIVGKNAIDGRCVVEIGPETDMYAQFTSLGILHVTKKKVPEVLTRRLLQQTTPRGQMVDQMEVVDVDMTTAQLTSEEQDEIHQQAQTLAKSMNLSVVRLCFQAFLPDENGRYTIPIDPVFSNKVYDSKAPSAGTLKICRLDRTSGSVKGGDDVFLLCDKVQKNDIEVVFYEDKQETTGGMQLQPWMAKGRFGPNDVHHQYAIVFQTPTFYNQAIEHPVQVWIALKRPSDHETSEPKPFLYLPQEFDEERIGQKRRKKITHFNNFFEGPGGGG
Sequence,binding signal (GST-Ap-NF-kB RHD) [z-score],binding signal [1] [z-score],binding signal (GST-Co-NF-kB) [z-score],binding signal (GST-Dm-Relish) [z-score],binding signal (GST-Aq-NF-kB) [z-score]
CCGATTAACATCATGGGAAAAAATGATGTTAATCGGGTCTTGATTCGCTTGACGCTGCTG,1.94,3.64,4.93,1.7,2.57
CCGATTAACATCAGGGATAACCCTGATGTTAATCGGGTCTTGATTCGCTTGACGCTGCTG,3.63,3.77,1.82,4.42,6.12
CCGATTAACATCAGGGAAGTCCATGATGTTAATCGGGTCTTGATTCGCTTGACGCTGCTG,2.24,2.51,1.08,7.44,4.62
CCGATTAACATCACATGTTCCCCTGATGTTAATCGGGTCTTGATTCGCTTGACGCTGCTG,4.94,5.26,6.79,3.04,4.62
CCGATTAACATCAAGCATCCCCCTGATGTTAATCGGGTCTTGATTCGCTTGACGCTGCTG,4.92,5.03,4.28,3.89,4.87
CCGATTAACATCAAGGGGGAGGGTGATGTTAATCGGGTCTTGATTCGCTTGACGCTGCTG,4.24,3.46,4.4,3.15,4.42
CCGATTAACATCACCCGTTTCCCTGATGTTAATCGGGTCTTGATTCGCTTGACGCTGCTG,2.8,3.24,3.33,1.19,3.03
CCGATTAACATCAGGGTAAAACCTGATGTTAATCGGGTCTTGATTCGCTTGACGCTGCTG,1.98,3.16,1.9,3.45,6.02
CCGATTAACATCAGGAGAACCCCTGATGTTAATCGGGTCTTGATTCGCTTGACGCTGCTG,4,3.59,1.26,3.65,5.68
CCGATTAACATCACGGAACTCCCTGATGTTAATCGGGTCTTGATTCGCTTGACGCTGCTG,3,3.34,1.42,4.06,4.43
CCGATTAACATCATTCGGGAAAATGATGTTAATCGGGTCTTGATTCGCTTGACGCTGCTG,1.48,3.97,3.01,1.3,2.01
CCGATTAACATCAGGGACAACCCTGATGTTAATCGGGTCTTGATTCGCTTGACGCTGCTG,3.42,4.16,1.06,3.09,5.59
CCGATTAACATCAAAACAACCCCTGATGTTAATCGGGTCTTGATTCGCTTGACGCTGCTG,3.57,3.44,2.54,2.68,4.83
CCGATTAACATCAGAAGATTCCCTGATGTTAATCGGGTCTTGATTCGCTTGACGCTGCTG,3.38,4.85,3.43,3.48,5.19
CCGATTAACATCACATTCTCCCCTGATGTTAATCGGGTCTTGATTCGCTTGACGCTGCTG,4.7,4.44,6.71,1.55,3.34
CCGATTAACATCAGGGGGGGACCTGATGTTAATCGGGTCTTGATTCGCTTGACGCTGCTG,7.43,4.15,5.99,4.96,5.51
CCGATTAACATCATCCGGGAAAATGATGTTAATCGGGTCTTGATTCGCTTGACGCTGCTG,2.01,3.79,4.53,1.58,2.54
CCGATTAACATCAGGGGAAGGTATGATGTTAATCGGGTCTTGATTCGCTTGACGCTGCTG,3.33,4.71,5.15,2.58,3.96
CCGATTAACATCACGAGATTCCCTGATGTTAATCGGGTCTTGATTCGCTTGACGCTGCTG,3.03,3.39,2.52,1.75,3.38
CCGATTAACATCACAATACCCCCTGATGTTAATCGGGTCTTGATTCGCTTGACGCTGCTG,7.39,4.51,4.26,4.2,4.87
CCGATTAACATCACCGATTTCCCTGATGTTAATCGGGTCTTGATTCGCTTGACGCTGCTG,2.92,3.79,3.27,2,2.57
CCGATTAACATCAGGAACTACCCTGATGTTAATCGGGTCTTGATTCGCTTGACGCTGCTG,2.97,2.75,1.33,3.64,5.04
CCGATTAACATCAAATGGGAATTTGATGTTAATCGGGTCTTGATTCGCTTGACGCTGCTG,1.19,4.5,1.12,4.52,2.35
CCGATTAACATCAGATCTTCCCCTGATGTTAATCGGGTCTTGATTCGCTTGACGCTGCTG,4.63,6.25,7.3,4.83,6.29
CCGATTAACATCACACATTTCCCTGATGTTAATCGGGTCTTGATTCGCTTGACGCTGCTG,2.78,4.57,4.08,1.1,3.88
CCGATTAACATCAGGGTGTTTTATGATGTTAATCGGGTCTTGATTCGCTTGACGCTGCTG,2.75,2.67,1.55,3.11,4.69
CCGATTAACATCAAATTCCCAGTTGATGTTAATCGGGTCTTGATTCGCTTGACGCTGCTG,1.52,3.74,2.97,4.29,2.37
